PubChem BioAssay AID743126 (The Scripps Research Institute Molecular Screening Center, 2013)
Hit rate of the full screen: of about 370,000 compounds, about 2,100 (0.57%) were called active.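 Rule for the calls: active = inhibition above mean plus 3 SD of compounds lying within the high and low control bounds (cut at about 19% in these data); inactive = the rest.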 The sample as a whole holds a higher share of actives than the screen did.

What follows are molecules tested against Group 3 secretory phospholipase A2 (Homo sapiens) (UniProt Q9NZ20) (assay: HGIII-sPLA2 enzyme inhibition – biochemical, QFRET, BODIPY PC-A2 liposome substrate, primary screen (AID 743126;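 note: 0% = median of test compound wells and 100% = no enzyme DMSO wells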)). Conditions: QFRET BODIPY PC-A2 liposome hydrolysis, fluorescence; at 12.2 µM; active compounds read high.
Group 3 secretory phospholipase A2 (Homo sapiens), sequence (Q9NZ20 whole entry, looked up): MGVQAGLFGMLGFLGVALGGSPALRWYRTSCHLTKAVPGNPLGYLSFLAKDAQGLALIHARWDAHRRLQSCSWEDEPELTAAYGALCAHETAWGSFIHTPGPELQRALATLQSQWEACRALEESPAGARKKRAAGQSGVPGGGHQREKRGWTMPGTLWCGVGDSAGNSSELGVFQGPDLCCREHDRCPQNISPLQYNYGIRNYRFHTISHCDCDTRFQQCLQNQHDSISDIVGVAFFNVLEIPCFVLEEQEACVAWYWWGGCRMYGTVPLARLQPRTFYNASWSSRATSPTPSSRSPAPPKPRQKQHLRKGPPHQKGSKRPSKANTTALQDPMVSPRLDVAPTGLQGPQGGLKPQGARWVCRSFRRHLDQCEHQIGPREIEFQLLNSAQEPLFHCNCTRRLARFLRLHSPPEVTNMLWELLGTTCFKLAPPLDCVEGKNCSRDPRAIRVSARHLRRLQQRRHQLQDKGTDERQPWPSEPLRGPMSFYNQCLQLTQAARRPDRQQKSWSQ
In the case of COC(=O)C12C=C3CC(c4ccccc4)=C3C(=O)N1Cc1[nH]c3ccccc3c1C2 (configuration not stated), the inhibition is reported as -7.07% (inactive). For O=C(OC12CCCN(C1)/C(=C/c1cccnc1)C2)C1CCCC1 (configuration not stated), the inhibition was -0.59% (inactive). CC(C)c1cc(N=O)cc(C(C)C)c1O was tested, and the inhibition was -42.9% (inactive). CCCCOCCCNC(=O)C[C@H]1C[C@@]2(C(=O)OC)C(=C[C@H](C(C)(C)C)O[C@@H]2C)N(CCc2ccc(OC)c(OC)c2)C1=O was tested, and the inhibition was -14.2% (inactive). CCOc1ccc(Oc2c(Cl)cnn(-c3ccc(C)cc3)c2=O)cc1 was tested, and the inhibition was 8.12% (inactive). For CC(C)(C)CC(=O)Nc1nc(C(N)Cc2ccc(C(F)(F)F)cc2)cs1 (configuration not stated), the inhibition was 6.39% (inactive). For O=C(C1CCCN1S(=O)(=O)c1ccccc1)N1CCc2ccccc2C1 (configuration not stated), the inhibition was -2.35% (inactive). For Clc1ccc(-n2c(SC/C=C/c3ccccc3)nnc2-c2ccco2)cc1, the inhibition was -11.5% (inactive). For Cc1ccc(C(=O)NC23CC4CC(CC(C4)C2)C3)c(Cl)c1, the inhibition was 15.2% (inactive). In the case of CCC(c1ccc(NC(=O)OC(C)(C)C)cc1)c1cc(OC)cc(OC)c1 (configuration not stated), the inhibition is reported as -18.5% (inactive). In the case of O=C(CCl)NNc1cccc(Cl)n1, the inhibition is reported as 71% (active). With Cc1c(NC(=S)NCc2ccc(F)cc2)cccc1[N+](=O)[O-] the inhibition was 19.5% (active). With COc1ccccc1C(=O)CSc1nnc(-c2ccccn2)n1-c1ccccc1 the inhibition was -16.8% (inactive). In the case of CCOc1ccc(N(CC(=O)Nc2c(C)n(C)n(-c3ccccc3)c2=O)S(=O)(=O)c2ccc(Cl)s2)cc1, the inhibition is reported as -3.41% (inactive). With CC(NC(=O)COC(=O)Cn1cc(C(F)(F)F)ccc1=O)c1ccccc1 (configuration not stated) the inhibition was 19.8% (active). In the case of C[C@H]1[C@H](NC(=O)c2cccc(N(C)C)c2)CC[C@@]23CCCN2C(=O)CCC[C@@H]13, the inhibition is reported as -4.79% (inactive). With COC(=O)c1ccccc1-n1cc(COC(=O)NCCc2ccccc2)nn1 the inhibition was 6.94% (inactive). With NC(c1csc(NC(=O)Nc2cccc(C(F)(F)F)c2)n1)C1CCCCC1 (configuration not stated) the inhibition was 6.78% (inactive). CCOc1ccc2[nH]c(=O)c(CN(CCCO)C(C)=O)cc2c1 was tested, and the inhibition was -0.39% (inactive). In the case of O=S1(=O)c2c(cccc2N2CCSCC2)Oc2ccccc2CN1Cc1cn(Cc2ccc(F)cc2)nn1, the inhibition is reported as 2.55% (inactive). Cc1ccc(NC(=O)Cc2cccc(F)c2)c(S(=O)(=O)N2CCOCC2)c1 was tested, and the inhibition was -2.31% (inactive). With C=CCn1c(-c2ccc3[nH]c(C)c(C)c3c2)n[nH]c1=S the inhibition was -0.35% (inactive). For COc1cc(C(=O)NNC(=O)c2ccc(S(=O)(=O)N3CCCCC3)cc2)cc(OC)c1OC, the inhibition was -8.86% (inactive). O=C(COC(=O)c1ccccc1Cl)NC1CCCCCCC1 was tested, and the inhibition was 5.22% (inactive). With Cc1ccccc1NC(=O)Cn1nnc(-c2ccccc2F)n1 the inhibition was -6.88% (inactive). For COc1ccc(Cn2ccc3ccc(-c4ccc5ccn(Cc6ccccc6C)c5c4)cc32)cc1, the inhibition was 3.9% (inactive). In the case of O=C(CNS(=O)(=O)c1ccccc1F)N1CCN(c2ccccn2)CC1, the inhibition is reported as 5.26% (inactive). In the case of O=S(=O)(c1ccccc1)N1CCC(c2nc3ccccc3o2)CC1, the inhibition is reported as -1.51% (inactive). With O=C(CSc1nnc(COc2ccccc2)n1Cc1ccco1)c1ccc2ccccc2c1 the inhibition was -53.5% (inactive). With CC(C)OC(=O)c1ccc(NCc2cc(O)ccc2O)cc1Cl the inhibition was 32.5% (active). For CCOc1ccc(Br)cc1S(=O)(=O)Nc1cccc(S(=O)(=O)N(CC)CC)c1, the inhibition was -8.7% (inactive). For CCOC(=O)c1csc(NC(=O)Nc2cccc(OC)c2)n1, the inhibition was -1.84% (inactive). With O=C(OCC#CCSc1nnc(-c2ccco2)o1)c1ccc(F)cc1 the inhibition was 1.02% (inactive). CC1=CC(C)(C)NC(=S)N1c1ccccc1 was tested, and the inhibition was 20.1% (active). With COCC(=O)N[C@@H]1C[C@@H]2O[C@@H](CO)CC[C@@H]2O[C@@H]1CCc1ccc(-c2ccccc2)cc1 the inhibition was -1.64% (inactive). With O=C(NCc1ccco1)C1CCCN(S(=O)(=O)c2ccc(Cl)s2)C1 (configuration not stated) the inhibition was -7.36% (inactive). C[C@@H]1CN([C@@H](C)CO)C(=O)c2cccc(NC(=O)Nc3cccc4ccccc34)c2O[C@H]1CN(C)S(=O)(=O)c1ccccc1F was tested, and the inhibition was -21.9% (inactive). For CN1C[C@]2(C=C3CCCCC3n3c(=O)n(-c4ccccc4)c(=O)n32)N=C1NC(=O)c1ccccc1 (some centres not stated), the inhibition was -6.07% (inactive). O=C(NNC(=S)Nc1ccc(F)cc1)[C@H]1C[C@@H]1c1ccccc1 was tested, and the inhibition was 24% (active). With CCCCn1c(N)c(N(CCOC)C(=O)COc2c(C)cccc2C)c(=O)[nH]c1=O the inhibition was 21.9% (active). CCCOc1ccc(Oc2c(Cl)cnn(Cc3cccc4ccccc34)c2=O)cc1 was tested, and the inhibition was 3.84% (inactive). In the case of CC(C)(c1ccccc1)c1ccc(OCCN)cc1, the inhibition is reported as 23.6% (active). With CN1C(=O)c2cc(NS(C)(=O)=O)ccc2OC[C@@H]2O[C@@H](CC(=O)NCc3ccc(-c4ccccc4)cc3)CC[C@H]21 the inhibition was -2% (inactive). For CCOc1ccc(NS(=O)(=O)c2ccc(C)c(C(N)=O)c2)cc1, the inhibition was 2.14% (inactive). Nc1[nH]c(/C=C2/CCCCC2n2[nH]c(=O)n(-c3ccccc3)c2=O)c(Cc2ccccc2)[n+]1Cc1ccccc1 (configuration not stated) was tested, and the inhibition was -5.57% (inactive). For O=C(COc1ccc(S(=O)(=O)NCCc2ccccc2)cc1)N1CCCC1, the inhibition was -5.12% (inactive). In the case of C=C(C)C#CC(Cc1ccccc1)N(CC1CC1)/C(N)=N/C(=O)OCc1ccccc1 (configuration not stated), the inhibition is reported as 7.88% (inactive). For CSc1ccccc1NC(=O)CN(C)CC(=O)Nc1ccc(Cl)cc1[N+](=O)[O-], the inhibition was -3.92% (inactive). Cc1ccccc1CN1CCCCC(NC(=O)Nc2ccccc2F)C1=O (configuration not stated) was tested, and the inhibition was 4.74% (inactive). With CN(C)S(=O)(=O)c1cccc(NC(=S)N/N=C/C(=O)c2ccccc2)c1 the inhibition was 24% (active). In the case of COc1cccc(NC(=O)CCNS(=O)(=O)c2ccc3c(c2)oc(=O)n3C)c1, the inhibition is reported as 5.16% (inactive). In the case of CC[C@]1(O)C[C@@H]2CN(CCc3c([nH]c4ccccc34)[C@@](C(=O)OC)(c3cc4c(cc3OC)N(C)[C@H]3[C@@](O)(C(=O)OC)[C@H](OC(C)=O)[C@]5(CC)C=CCN6CC[C@]43[C@@H]65)C2)C1, the inhibition is reported as 24.8% (active). With O=C(NNC(=S)Nc1ccc(Br)cc1Cl)c1ccco1 the inhibition was 26.4% (active). In the case of CN(C)c1ccc(NC(=O)NC2CCCCN(Cc3ccc(Cl)cc3)C2=O)cc1 (configuration not stated), the inhibition is reported as 20.4% (active). For O=[N+]([O-])c1cc([N+](=O)[O-])c2cccnc2c1O, the inhibition was 2.18% (inactive). CCN(Cc1ccccc1)C(=O)CN1C(=S)NC(C)(C)CC1C (configuration not stated) was tested, and the inhibition was 31.1% (active). With COc1ccccc1OCc1nnc(SCC(N)=O)n1-c1ccccc1 the inhibition was 1.71% (inactive).
